# The full ranking holds about 33,000 sequences; the median of “E-score (-0.5 to 0.5)” is about -0.0014, and the highest 2% start at about 0.25. For the sample, the highest values were picked, then their nearest neighbours and some sequences at random.
# Target: T1, Cad1 (UniProt P24813)
# T1 sequence: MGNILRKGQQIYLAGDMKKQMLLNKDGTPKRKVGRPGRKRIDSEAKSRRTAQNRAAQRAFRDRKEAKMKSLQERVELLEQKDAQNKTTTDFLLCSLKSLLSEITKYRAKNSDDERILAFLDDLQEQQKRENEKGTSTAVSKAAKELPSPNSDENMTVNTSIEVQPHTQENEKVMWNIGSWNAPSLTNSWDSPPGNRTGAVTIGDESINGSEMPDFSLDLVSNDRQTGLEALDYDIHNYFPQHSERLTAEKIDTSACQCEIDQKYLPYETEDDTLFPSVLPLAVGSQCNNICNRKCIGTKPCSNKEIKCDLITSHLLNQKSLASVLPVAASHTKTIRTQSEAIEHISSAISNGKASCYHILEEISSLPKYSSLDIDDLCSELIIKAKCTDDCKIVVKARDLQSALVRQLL
# Test: PBM E-score (8-mer binding enrichment) (E-score (-0.5 to 0.5)); higher = stronger / more preferred TF binding
# Conditions: protein concentration: 100 nM; construct: GST-full length
# Protocol: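 Universal 'all 10-mer' protein binding microarrays (Agilent AMADID 015681) probed with GST-tagged S. cerevisiae TFs (full-length or DBD) made by in vitro transcription/translation (PURExpress), about 100-200 nM. Bound TF was detected with fluorescent anti-GST. Each ungapped 8-mer (which stands for itself and its reverse complement) is scored by the PBM enrichment score (E-score), a modified Wilcoxon-Mann-Whitney statistic from -0.5 to +0.5, computed with the Universal PBM Analysis Suite. Scale: above 0.35 generally sequence-specific binding.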
row,Sequence,PBM E-score
1,GTTTAATA,0.189
2,CACGAGCC,-0.209
3,AAGTTGGT,0.252
4,GCGCGCGA,0.265
5,TCATATAA,-0.00059
6,AAATATAC,-0.0915
7,CATATCAA,0.259
8,CGATCGGA,0.0447
9,AAACCCAG,0.0892
10,CACAAATA,0.259
11,ACTAATCA,0.344
12,GTTTATCA,0.173
13,ATGTAATC,0.168
14,TATTAAGA,0.0149
15,CGGAGTAA,0.109
16,ATTAGATG,0.263
17,ACGGCGCT,-0.0736
18,ACATAAGC,0.107
19,AGCTTACC,-0.0175
20,TGATATAA,-0.0984
21,GATATTAC,0.293
22,CGCGCGGA,0.212

row,Sequence,PBM E-score
1,CCCGTATC,-0.15
2,ACATATTG,0.0269
3,CACTAATG,-0.0516
4,ATAGCCCA,0.062
5,ATGCGCGC,0.238
6,ATAGATTG,0.0192
7,CACAGGAC,-0.0449
8,CATTTATA,0.021
9,ACTTAGTA,0.213
10,CGTAATTA,0.249
11,TGTAGAAA,-0.18
12,CCCGCCGA,-0.0624
13,ATTTCTCG,0.332
14,CTATATAG,0.0376
15,GCAGAGGA,0.0638
16,GACCGGGC,-0.104
17,ATTCAATG,0.114
18,ACTCGCAT,0.101
19,ATTATCGC,0.282
20,AGGCGCGC,0.161
21,GAGCTTGC,-0.048
22,AGGCTGTA,-0.0168

row,Sequence,PBM E-score
1,GTATGATA,0.23
2,AGAGTGTC,0.198
3,ATTTAACA,0.193
4,CGATCACG,0.273
5,CGCGCAGA,0.287
6,ATTACACC,0.108
7,AGCACACT,-0.0625
8,ATTTCCAA,-0.03
9,TGCTGAAA,-0.0176
10,ATGGCCAG,0.273
11,AGGATTAT,-0.0734
12,ATAACGAA,0.258
13,GTTAGCAA,0.0595
14,AGTTAGTC,-0.0819
15,AATTATGG,0.216
16,CCTATTAC,-0.0089
17,ACAGAACC,0.0474
18,TACATGTA,0.27
19,CCGGGGAC,-0.235
20,CGGGTAGA,0.0106
21,CCTAGCAA,-0.0559
22,ATTAATTG,0.313

row,Sequence,PBM E-score
1,ACTGACAA,0.264
2,AACGCCGG,-0.0998
3,CCTATTAA,-0.00224
4,CGTACTTC,0.096
5,CGAGGTGC,0.142
6,CTTTATTA,0.18
7,CGGGACTA,-0.22
8,GGCGCTAC,-0.214
9,ACTGACAT,-0.0482
10,ATAGGCAT,-0.202
11,AAGCCGGC,0.149
12,ACGGAACC,0.218
13,AGTCGCGC,0.212
14,ACATATAT,0.155
15,ATTAATAC,0.199
16,CTAGCTAA,-0.0595
17,CACGAAAA,0.161
18,ATTAGCAA,0.304
19,AATCGCGA,0.196
20,ATACATAA,0.12
